The results in this text go back to PubChem BioAssay.

Active and inactive are the calls of the source. Unless noted, no rule for the calls is given here.

Test [1] is described as follows: liver-stage malaria parasite load reduction – cell-based, known kinase inhibitor set, luminescence, hepatoma host viability (AID 624392).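 Also: infected cells incubated roughly two days before readout.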 The following applies: Plasmodium liver stage in hepatoma cells, luciferase luminescence, concentration not given here; liver cell % of control: measured here: host liver cell viability; parasite % of control: stronger effect = lower value.

Test [2] is described as follows: altered dexamethasone sensitivity, NF-kB reporter, cell-based, luciferase, IL-1B stimulus (AID 624486).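 As to percent of negative control (+Dex): 100% = mean signal of vehicle control wells on the plate.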 The following applies: IL-1B + dexamethasone, luminescence; percent of negative control (+Dex): actives lie on both sides, concentration not given here; z-score: measured here: IL-1B alone, no Dex.
Test [3] in a line: C. elegans survival during P. aeruginosa infection – whole organism (AID 651566).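 Also: tested at 14 µM; sign flipped so higher z means a lower ratio.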 Particulars: C. elegans killed by P. aeruginosa, survival ratio.
Test [4] is described as follows: pro-inflammatory signaling induction in mouse macrophages – cell-based, murine, luminescence (AID 652131). Particulars: murine macrophage pro-inflammatory reporter, stronger effect = higher value.
For test [5], the target named is Cellular tumor antigen p53 (Homo sapiens) (UniProt P04637). Nature of the test: GFP-p53 level modulators in HPV16+ cells – imaging, known kinase inhibitor set, EGFP/DsRed ratio (AID 1053116).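 Also: cells exposed to compounds for 24 h at 37 °C before reading.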 The following applies: GFP-p53 stability, stronger effect = higher value; EGFP object count: measured here: GFP-p53 positive objects count.
Sequence of Cellular tumor antigen p53 (Homo sapiens) (P04637 whole entry, looked up): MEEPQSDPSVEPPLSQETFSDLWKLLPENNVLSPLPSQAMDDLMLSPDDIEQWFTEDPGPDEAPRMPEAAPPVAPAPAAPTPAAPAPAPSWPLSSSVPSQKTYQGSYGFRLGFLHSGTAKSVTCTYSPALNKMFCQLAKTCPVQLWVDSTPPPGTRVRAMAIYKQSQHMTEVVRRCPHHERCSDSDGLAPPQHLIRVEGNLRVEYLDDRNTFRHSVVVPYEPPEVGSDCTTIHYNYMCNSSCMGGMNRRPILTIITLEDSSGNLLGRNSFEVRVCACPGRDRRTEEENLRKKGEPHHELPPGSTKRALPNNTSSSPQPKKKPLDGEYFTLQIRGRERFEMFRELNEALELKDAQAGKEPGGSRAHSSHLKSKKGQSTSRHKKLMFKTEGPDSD
The nature of test [6]: inducers of IRF3 signaling, differentiated THP-1 – cell-based, PMA-stimulated THP-1, luminescence (AID 1053176). Particulars: PMA-differentiated THP-1, IRF3 reporter luminescence; stronger effect = higher value.
A short description of test [7]: MELAS cybrid and Rieske KO viability enhancers – cell-based, MELAS cybrids, Rieske KO mouse fibroblasts, CellTiter-Glo, primary screen (AID 1508586;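 active = mean z-score across replicates of 1.96 or higher in either the MELAS or the Rieske mutant cell line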;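 also: z relative to plate mean and SD of compound and empty wells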). Particulars: low glucose. A general note: Cellular ATP, detected with luciferase, serves as a proxy for viable cell number.
The mark [8] stands for this setting: MELAS cybrid survival, CellTiter-Glo 48 h, stronger effect = higher value.
The mark [9] stands for this setting: Rieske KO mouse fibroblast survival, CellTiter-Glo 72 h.

In the case of `CN1CCN(Cc2ccc(-c3cc4ncnc(Nc5ccc(OCc6cccc(F)c6)c(Cl)c5)c4s3)o2)CC1`, the liver cell % of control in test [1] worked out at 69.8%. Moreover, the parasite % of control in test [1] was 97% (inactive). For the same compound, in test [2], the percent of negative control (+Dex) is 86.5% (inactive). For the same compound, the z-score in test [2] was -0.395; in test [3] it was 0.455 (inactive); in test [4], -0.527 (inactive); in test [7] (setting [8]) it was 0.235 (inactive); in test [7] (setting [9]) it was -0.538. The EGFP object count in test [5] was determined as 11.5. Besides, in test [5], the EGFP/DsRed ratio was 0.213 (inactive). In test [6], the fraction signal was 0.006 (inactive).
Consider `CN1CCC(C(=O)NC2NNC3NNC(c4ccccc4)CC32)CC1` (stereo not drawn), for which the liver cell % of control in test [1] came out at 89.8%. Moreover, the parasite % of control in test [1] was 66% (inactive). Moreover, the percent of negative control (+Dex) in test [2] is 90.5% (inactive). The z-score in test [2] was -0.385; in test [3], -0.44 (inactive); in test [4], 3.5 (inactive); in test [7] (setting [8]), -0.114 (inactive); in test [7] (setting [9]), -0.215. Besides, the EGFP object count in test [5] came out at 24. In test [5], the EGFP/DsRed ratio was 0.259 (inactive). Moreover, the fraction signal in test [6] is -0.0035 (inactive).
In test [1], `CCn1c(-c2nonc2N)nc2c(C#CC(C)(C)O)ncc(OCC3CCNCC3)c21` had a liver cell % of control of 88.1%. Besides, the parasite % of control in test [1] was 91.5% (inactive). The percent of negative control (+Dex) in test [2] is 86% (inactive). Moreover, the z-score in test [2] was -0.76; in test [3] it was -1.35 (inactive); in test [4] it was 3.98 (inactive); in test [7] (setting [8]), 0.123 (inactive); in test [7] (setting [9]), -0.292. For the same compound, in test [5], the EGFP object count was determined as 13. The EGFP/DsRed ratio in test [5] was 0.169 (inactive). The fraction signal in test [6] was 0.002 (inactive).
In the case of `COc1cccc(-n2ncc3c(N/N=C/c4ccc(C)cc4)ncnc32)c1`, the liver cell % of control in test [1] was 114%. Moreover, the parasite % of control in test [1] is 130% (inactive). In addition, the percent of negative control (+Dex) in test [2] was 105% (inactive). Besides, the z-score was 0.92 in test [2]; -0.225 (inactive) in test [3]; -0.468 (inactive) in test [4]; -0.521 (inactive) in test [7] (setting [8]); 0.152 in test [7] (setting [9]). The EGFP object count in test [5] was found to be 9.5. The EGFP/DsRed ratio in test [5] was 0.811 (inactive). In addition, the fraction signal in test [6] is 0.0005 (inactive).
On to `COc1cc(Nc2nccc(Nc3ccc4c(C)[nH]nc4c3)n2)cc(OC)c1OC`, for which the liver cell % of control in test [1] worked out at 142%. For the same compound, the parasite % of control in test [1] is 247% (inactive). In addition, in test [2], the percent of negative control (+Dex) is 68% (inactive). For the same compound, the z-score in test [2] was -1.93; in test [3], -0.535 (inactive); in test [4] it was 2.91 (inactive); in test [7] (setting [8]), -0.786; in test [7] (setting [9]), 5.33. For the same compound, in test [5], the EGFP object count turned out to be 2. Also, in test [5], the EGFP/DsRed ratio was 0.0182 (inactive). In addition, in test [6], the fraction signal is -0.01 (inactive).
`c1ccc(-c2nc3n(c2-c2ccc4c(c2)OCO4)CCC3)nc1` showed a liver cell % of control in test [1] of 103%. For the same compound, in test [1], the parasite % of control is 16.7% (inactive). Further, the percent of negative control (+Dex) in test [2] was 102% (inactive). The z-score in test [2] is 0.295; in test [3], 1.04 (inactive); in test [4], 4.3 (inactive); in test [7] (setting [8]), -1.04 (inactive); in test [7] (setting [9]), 0.741. Also, in test [5], the EGFP object count worked out at 6. In addition, the EGFP/DsRed ratio in test [5] was 0.172 (inactive). The fraction signal in test [6] is -0.003 (inactive).
In the case of `O=C1N=c2ccc(N=Cc3c(O)[nH]c4ccccc34)cc2=N1`, the liver cell % of control in test [1] was found to be 79.5%. In addition, in test [1], the parasite % of control is 117% (inactive). Besides, the percent of negative control (+Dex) in test [2] is 86% (inactive). Moreover, the z-score is -0.205 in test [2]; -0.24 (inactive) in test [3]; 1.12 (inactive) in test [4]; 1.49 (inactive) in test [7] (setting [8]); -0.0625 in test [7] (setting [9]). In addition, the EGFP object count in test [5] is 5.5. The EGFP/DsRed ratio in test [5] was 0.268 (inactive). In addition, the fraction signal in test [6] is -0.0005 (inactive).
Consider `CCn1c(-c2nonc2N)nc2c(C#CC(C)(C)O)ncc(OC3CCNCC3)c21`, for which the liver cell % of control in test [1] came to 78%. Further, the parasite % of control in test [1] was 13.9% (active). The percent of negative control (+Dex) in test [2] was 89% (inactive). The z-score was -0.435 in test [2]; 0.17 (inactive) in test [3]; 3.47 (inactive) in test [4]; -0.105 (inactive) in test [7] (setting [8]); -0.284 in test [7] (setting [9]). Besides, the EGFP object count in test [5] is 10.5. Besides, the EGFP/DsRed ratio in test [5] was 0.266 (inactive). In test [6], the fraction signal is 0.001 (inactive).
In the case of `N#Cc1cccc(Nc2ncc(-c3ccccc3)o2)c1`, in test [1], the liver cell % of control is 108%. The parasite % of control in test [1] was 125% (inactive). In test [2], the percent of negative control (+Dex) was 241% (active). The z-score in test [2] is 19.8; in test [3], -0.175 (inactive); in test [4], 4.37 (inactive); in test [7] (setting [8]), 1.35 (inactive); in test [7] (setting [9]) it was 0.0963. Besides, the EGFP object count in test [5] is 6. Also, in test [5], the EGFP/DsRed ratio is 0.11 (inactive). The fraction signal in test [6] is -0.004 (inactive).
`c1cc(-c2cnn3nc(N4CCOCC4)ccc23)nc(NC2CC2)n1`: in test [1], the liver cell % of control came to 147%. The parasite % of control in test [1] is 177% (inactive). Also, in test [2], the percent of negative control (+Dex) is 59.5% (inactive). Besides, the z-score in test [2] is -2.65; in test [3], -0.225 (inactive); in test [4], -1.49 (inactive); in test [7] (setting [8]) it was 0.731 (inactive); in test [7] (setting [9]) it was -0.389. In addition, the EGFP object count in test [5] was 3.5. Besides, the EGFP/DsRed ratio in test [5] is 0.0725 (inactive). Moreover, in test [6], the fraction signal is -0.008 (inactive).
For `NS(=O)(=O)c1cccc(-c2cc3ccncc3cc2OCc2ccccc2)c1`, the liver cell % of control in test [1] was determined as 147%. Further, the parasite % of control in test [1] was 183% (inactive). Further, the percent of negative control (+Dex) in test [2] is 95% (inactive). The z-score in test [2] is 0.36; in test [3], 1.48 (inactive); in test [4], -0.246 (inactive); in test [7] (setting [8]), 2.15 (active); in test [7] (setting [9]), 0.958. For the same compound, the EGFP object count in test [5] turned out to be 3.5. Further, in test [5], the EGFP/DsRed ratio is 0.215 (inactive). For the same compound, the fraction signal in test [6] is -0.012 (inactive).
`COc1cc(N2CCN(C(C)C)CC2)ccc1Nc1nc(Nc2ccc(F)cc2C(N)=O)c2cc[nH]c2n1`: in test [1], the liver cell % of control was determined as 64.4%. For the same compound, the parasite % of control in test [1] was 792% (inactive). The percent of negative control (+Dex) in test [2] is 70% (inactive). Besides, the z-score was -2.39 in test [2]; 0.205 (inactive) in test [3]; 0.179 (inactive) in test [4]; 2.96 (active) in test [7] (setting [8]); 7.03 in test [7] (setting [9]). For the same compound, the EGFP object count in test [5] was determined as 4. For the same compound, in test [5], the EGFP/DsRed ratio was 0.221 (inactive). Besides, the fraction signal in test [6] is 0.001 (inactive).
Compound `Clc1ccc(CNc2nccc(-c3cnn4ncccc34)n2)cc1` registered a liver cell % of control in test [1] of 78.2%. Also, the parasite % of control in test [1] is 176% (inactive). Moreover, the percent of negative control (+Dex) in test [2] is 26.5% (active). Moreover, the z-score in test [2] is -7.22; in test [3], 0.125 (inactive); in test [4], -1.14 (inactive); in test [7] (setting [8]) it was 0.484 (inactive); in test [7] (setting [9]), -0.266. Besides, the EGFP object count in test [5] worked out at 1. Moreover, the EGFP/DsRed ratio in test [5] was 0.0281 (inactive). In addition, the fraction signal in test [6] is 0 (inactive).
